Values joined by “and” are separate entries in the source; they are usually repeats but may differ in a detail not shown here. Equal values may be shown once. Hit rate of the full screen: of about 5,500 compounds, about 2,000 (36%) were called active. Another 18% or so got no clear call; they are omitted. Cut-off read from the data, not from the text of the source: active = normalized growth mostly below about 0.91 (no sharp cut-off); inconclusive = no clear call, values can overlap the other calls; inactive = mostly above about 0.92. Some of the results follow.
Assay: chemical genetic growth profiling, strain panel (AID 1159580);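 note: tested at 20 µM; growth read once vehicle control cultures reached saturation at 30 °C; 1 = growth at the plate median or of vehicle wells; lower values mean less growth of the strain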
Conditions: S. cerevisiae deletion strains, growth OD
[1] = locus YGR078C, strain PAC10, hits give low values
[2] = locus YNL153C, strain GIM3, hits give low values

Measured: normalized growth

Cn1c(=O)c2[nH]c(-c3ccc(S(=O)(=O)O)cc3)nc2n(C)c1=O
inactive: locus YAL040C, strain CLN3, hits give low values 1.01 | locus YCL061C, strain MRC1 (second series), hits give low values 1.01 | locus YER002W, strain NOP16, hits give low values 1.01 | [1] 1.01 | [2] 1.03 | locus YNL175C, strain NOP13, hits give low values 1.01 | locus YNL197C, strain WHI3, hits give low values 0.993 | locus YNL224C, strain SQS1, hits give low values 1 | locus YOR083W, strain WHI5 (second series), hits give low values 0.98 | locus YPL055C, strain LGE1, hits give low values 1 | locus YPL241C, strain CIN2, hits give low values 1.02

COC(=O)CC1C(C)(C)C(OC(C)=O)[C@@H]2[C@@H](OC(C)=O)[C@]34O[C@@]2(O)[C@]1(C)C3CC[C@]1(C)C4=CC(=O)O[C@H]1c1ccoc1 (stereo not given in full)
inactive: locus YAL013W, strain DEP1, hits give low values 1.02 | locus YAL021C, strain ccr4, hits give low values 1.03 | locus YAL026C, strain drs2, hits give low values 0.991 | locus YAL030W, strain snc1, hits give low values 1.01 | locus YBL061C, strain skt5, hits give low values 0.998 | locus YBR009C, strain hhf1, hits give low values 1.03 | locus YBR021W, strain FUR4, hits give low values 1.04 | locus YBR023C, strain chs3, hits give low values 1.01 | locus YBR171W, strain sec66, hits give low values 1 | locus YBR229C, strain ROT2, hits give low values 0.96 | locus YBR231C, strain swc5, hits give low values 1.01 | locus YBR279W, strain paf1, hits give low values 1.01 | locus YCL011C, strain gbp2, hits give low values 1.01 | locus YCL016C, strain dcc1, hits give low values 1.02 | locus YCL029C, strain bik1, hits give low values 1.02 | locus YCL061C, strain MRC1, hits give low values 1.01 | locus YCL069W, strain vba3, hits give low values 1.01 | locus YCR088W, strain abp1, hits give low values 1.01 | locus YDL005C, strain med2, hits give low values 0.991 | locus YDL035C, strain GPR1, hits give low values 0.98 | locus YDL040C, strain nat1, hits give low values 1.02 | locus YDL074C, strain BRE1, hits give low values 1.03 | locus YDL101C, strain DUN1, hits give low values 1.02 | locus YDL134C, strain PPH21, hits give low values 1.05 | locus YDL185W, strain tfp1, hits give low values 0.977 | locus YDL192W, strain arf1, hits give low values 0.983 | locus YDR001C, strain nth1, hits give low values 1.01 | locus YDR069C, strain doa4, hits give low values 1.02 | locus YDR101C, strain arx1, hits give low values 0.975 | locus YDR137W, strain rgp1, hits give low values 0.93 | locus YDR150W, strain NUM1, hits give low values 1.01 | locus YDR159W, strain sac3, hits give low values 1 | locus YDR162C, strain NBP2, hits give low values 1 | locus YDR195W, strain ref2 1.01 | locus YDR297W, strain sur2, hits give low values 1.02 | locus YDR318W, strain mcm21, hits give low values 0.997 | locus YDR334W, strain swr1, hits give low values 1.01 | locus YDR335W, strain msn5, hits give low values 1.01 | locus YDR388W, hits give low values 1.02 | locus YDR392W, strain spt3, hits give low values 1.07 | locus YDR502C, strain sam2, hits give low values 1.03 | locus YEL003W, strain gim4, hits give low values 1.01 | locus YEL037C, strain rad23, hits give low values 1 | locus YEL061C, strain CIN8 (second series), hits give low values 1 | locus YEL061C, strain CIN8, hits give low values 1 | locus YER015W, strain faa2, hits give low values 1.01 | locus YER016W, strain bim1, hits give low values 1.01 | locus YER110C, hits give low values 0.998 | locus YER111C, strain swi4, hits give low values 0.988 | locus YER155C, strain BEM2 (second series), hits give low values 1.05 | locus YER155C, strain BEM2, hits give low values 1.01 | locus YER167W, strain BCK2, hits give low values 0.991 | locus YFR010W, strain ubp6, hits give low values 1 | locus YGL078C, strain dbp3, hits give low values 1.01 | locus YGL086W, strain mad1, hits give low values 1.02 | locus YGL167C, strain pmr1, hits give low values 1.01 | locus YGL173C, strain kem1, hits give low values 1 | locus YGL227W, strain vid30, hits give low values 1 | locus YGL240W, strain doc1, hits give low values 1.01 | locus YGL248W, strain PDE1, hits give low values 1.03 | locus YGL253W, strain hxk2, hits give low values 0.953 | [1] 1.05 | locus YGR135W, strain pre9, hits give low values 1.08 | locus YGR252W, strain gcn5, hits give low values 1.09 | locus YHR013C, strain ard1, hits give low values 1.02 | locus YHR027C, strain rpn1, hits give low values 1.01 | locus YHR030C, strain SLT2, hits give low values 1.03 | locus YHR079C, strain IRE1 (second series), hits give low values 0.989 | locus YHR079C, strain IRE1, hits give low values 1.04 | locus YHR094C, strain hxt1, hits give low values 1 | locus YHR129C, strain ARP1, hits give low values 1.02 | locus YHR142W, strain chs7, hits give low values 0.983 | locus YHR200W, strain rpn10, hits give low values 1.03 | locus YIL066C, strain RNR3, hits give low values 0.979 | locus YIL073C, strain SPO22, hits give low values 0.988 | locus YIL125W, strain kgd1, hits give low values 0.991 | locus YIR030C, strain dcg1, hits give low values 0.996 | locus YJL092W, strain hpr5, hits give low values 1.01 | locus YJL095W, strain BCK1 (second series), hits give low values 0.999 | locus YJL095W, strain BCK1, hits give low values 1.07 and 1.02 | locus YJL115W, strain asf1, hits give low values 0.998 | locus YJL129C, strain trk1, hits give low values 0.984 | locus YJL134W, strain LCB3, hits give low values 0.996 | locus YJL154C, strain vps35, hits give low values 1.02 | locus YJL164C, strain tpk1, hits give low values 1 | locus YJL166W, strain qcr8, hits give low values 1.01 | locus YJL168C, strain set2, hits give low values 1.02 | locus YJL187C, strain SWE1 (second series), hits give low values 1.04 | locus YJR066W, strain TOR1, hits give low values 0.963 | locus YKL009W, strain mrt4, hits give low values 0.921 | locus YKL068W, hits give low values 0.99 | locus YKL085W, strain MDH1 (second series), hits give low values 1.01 | locus YKL085W, strain MDH1, hits give low values 1.01 | locus YKL160W, strain elf1, hits give low values 1.01 | locus YKL190W, strain CNB1, hits give low values 1 | locus YKR001C, strain vps1, hits give low values 0.978 | locus YKR026C, strain gcn3, hits give low values 1.01 | locus YKR091W, strain srl3, hits give low values 1.01 | locus YLL001W, strain dnm1, hits give low values 1 | locus YLL026W, hits give low values 0.999 | locus YLL041C, strain sdh2, hits give low values 0.998 | locus YLR027C, strain aat2, hits give low values 1.01 | locus YLR039C, strain RIC1, hits give low values 0.934 | locus YLR058C, strain SHM2, hits give low values 0.988 | locus YLR102C, strain apc9, hits give low values 1.01 | locus YLR113W, strain HOG1, hits give low values 0.998 | locus YLR221C, strain rsa3, hits give low values 1.03 | locus YLR258W, strain gsy2, hits give low values 1 | locus YLR262C, strain YPT6 (second series), hits give low values 0.963 | locus YLR262C, strain YPT6, hits give low values 0.899 | locus YLR268W, strain sec22, hits give low values 0.983 | locus YLR320W, strain mms22, hits give low values 1.01 | locus YLR330W, strain CHS5, hits give low values 1.01 | locus YLR342W, strain FKS1 (second series), hits give low values 1.06 | locus YLR342W, strain FKS1, hits give low values 1.01 | locus YLR357W, strain rsc2, hits give low values 1.06 | locus YLR370C, strain arc18, hits give low values 1.03 | locus YLR371W, strain rom2, hits give low values 1.01 | locus YLR384C, strain iki3, hits give low values 0.99 | locus YLR418C, strain cdc73, hits give low values 1.07 | locus YML016C, strain PPZ1, hits give low values 1.01 | locus YML032C, strain rad52, hits give low values 0.991 | locus YML120C, strain ndi1, hits give low values 1.03 | locus YML124C, strain tub3, hits give low values 0.997 | locus YMR058W, strain fet3, hits give low values 1.01 | locus YMR078C, strain ctf18, hits give low values 0.998 | locus YMR125W, strain sto1, hits give low values 1.02 | locus YMR129W, hits give low values 0.996 | locus YMR205C, strain PFK2, hits give low values 1.02 | locus YMR223W, strain ubp8, hits give low values 1.03 | locus YMR231W, strain pep5, hits give low values 0.994 | locus YMR307W, strain GAS1, hits give low values 1.02 | locus YNL067W, strain RPL9B, hits give low values 1.05 | locus YNL071W, strain lat1, hits give low values 1.01 | locus YNL128W, strain TEP1, hits give low values 0.97 | [2] 1.05 | locus YNL183C, strain NPR1, hits give low values 0.978 | locus YNL209W, strain ssb2, hits give low values 1.02 | locus YNL233W, strain BNI4, hits give low values 1.08 | locus YNL248C, strain rpa49, hits give low values 0.999 | locus YNL250W, strain rad50, hits give low values 1 | locus YNL271C, strain bni1, hits give low values 1 | locus YNL298W, strain CLA4, hits give low values 1.01 | locus YNL307C, strain MCK1, hits give low values 1.01 | locus YNL322C, strain KRE1 (second series), hits give low values 1.01 | locus YNR049C, strain mso1, hits give low values 1.01 | locus YNR052C, strain pop2, hits give low values 1.06 | locus YOL012C, strain htz1 1.16 | locus YOL147C, strain pex11, hits give low values 1 | locus YOR001W, strain rrp6, hits give low values 1.02 | locus YOR061W, strain CKA2, hits give low values 0.946 | locus YOR069W, strain VPS5, hits give low values 1.01 | locus YOR070C, strain gyp1, hits give low values 1.01 | locus YOR080W, strain dia2, hits give low values 1 | locus YOR083W, strain WHI5, hits give low values 1.01 | locus YOR106W, strain vam3, hits give low values 1.02 | locus YOR136W, strain idh2, hits give low values 1.02 | locus YOR144C, strain elg1, hits give low values 1 | locus YOR184W, strain ser1, hits give low values 0.957 | locus YOR231W, strain MKK1, hits give low values 0.995 | locus YOR265W, strain rbl2, hits give low values 1 | locus YOR270C, strain vph1, hits give low values 0.806 | locus YOR290C, strain snf2, hits give low values 1.01 | locus YOR316C, strain cot1, hits give low values 1.01 | locus YPL051W, strain arl3, hits give low values 1.02 | locus YPL078C, strain atp4, hits give low values 1 | locus YPL106C, strain sse1, hits give low values 1.06 | locus YPL240C, strain hsp82, hits give low values 1.01 | locus YPL256C, strain CLN2, hits give low values 1.04 | locus YPR119W, strain clb2, hits give low values 1 | locus YPR141C, strain kar3, hits give low values 0.979 | locus YPR163C, strain tif3, hits give low values 1.01 | locus YPR167C, strain met16, hits give low values 1.01 | strain wtn01, hits give low values 0.982
